Out of some 310,000 compounds screened, about 2,200 (0.71%) showed an effect of 50% or more. Effects have a minus sign here. The sample as a whole holds a higher share of strong results than the screen did.

Chain of human ether-à-go-go-related gene (hERG) potassium channel (Q12809 whole entry, looked up): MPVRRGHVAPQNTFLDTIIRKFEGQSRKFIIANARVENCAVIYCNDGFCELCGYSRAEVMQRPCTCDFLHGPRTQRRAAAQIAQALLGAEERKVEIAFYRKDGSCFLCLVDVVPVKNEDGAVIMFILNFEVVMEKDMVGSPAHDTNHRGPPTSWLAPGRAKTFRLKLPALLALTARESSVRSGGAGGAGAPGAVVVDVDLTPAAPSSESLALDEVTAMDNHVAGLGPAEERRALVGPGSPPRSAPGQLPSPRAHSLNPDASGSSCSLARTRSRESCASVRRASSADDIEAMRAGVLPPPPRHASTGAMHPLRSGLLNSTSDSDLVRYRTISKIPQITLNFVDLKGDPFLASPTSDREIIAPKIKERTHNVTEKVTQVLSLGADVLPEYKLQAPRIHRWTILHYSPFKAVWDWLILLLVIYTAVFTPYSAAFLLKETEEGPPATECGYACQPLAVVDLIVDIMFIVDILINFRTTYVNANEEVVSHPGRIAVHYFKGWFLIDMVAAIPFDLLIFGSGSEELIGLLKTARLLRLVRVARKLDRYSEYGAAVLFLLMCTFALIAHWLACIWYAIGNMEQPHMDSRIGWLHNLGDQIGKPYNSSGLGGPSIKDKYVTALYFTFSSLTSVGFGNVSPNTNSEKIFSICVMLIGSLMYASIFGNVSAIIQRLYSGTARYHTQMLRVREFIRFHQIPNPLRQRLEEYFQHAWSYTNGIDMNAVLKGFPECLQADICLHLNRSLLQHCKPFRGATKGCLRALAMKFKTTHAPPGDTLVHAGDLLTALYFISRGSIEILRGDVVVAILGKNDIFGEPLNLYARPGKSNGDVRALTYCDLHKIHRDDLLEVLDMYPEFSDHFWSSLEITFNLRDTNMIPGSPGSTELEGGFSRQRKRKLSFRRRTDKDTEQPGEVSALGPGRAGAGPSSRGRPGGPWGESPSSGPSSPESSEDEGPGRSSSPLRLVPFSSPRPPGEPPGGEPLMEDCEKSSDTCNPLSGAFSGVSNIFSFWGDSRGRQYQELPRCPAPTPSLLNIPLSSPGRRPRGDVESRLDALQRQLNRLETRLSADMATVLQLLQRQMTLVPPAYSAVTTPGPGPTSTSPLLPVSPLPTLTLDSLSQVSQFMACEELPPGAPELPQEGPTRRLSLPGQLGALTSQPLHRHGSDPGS

This assay concerns the target human ether-à-go-go-related gene (hERG) potassium channel (human, UniProt Q12809). As to the kind of experiment: primary screen, population patch clamp on CHO cells stably expressing hERG; higher = less effect of the substance.
As to `O=C(NCCN1CCN(C(=O)c2cccc([N+](=O)[O-])c2)CC1)C(=O)NCc1ccc(Cl)cc1`, the “hERG current change (%, negative = inhibition) at 1uM” value is reported as 0.645%.
Then `Cc1ccc(Cn2c(=N)c(C(=O)NC3CCCC3)cc3c(=O)n4ccccc4nc32)cc1`, with -73.4%.
Then `COc1ccc(Nc2nc(N3CCCCC3)nc3ccccc23)c(OC)c1`, with -12.1%; and `COc1ccc(CCNC(=O)CNS(=O)(=O)c2ccc(Br)s2)cc1OC`, with 1.45%; and `Cc1nc2ccc([N+](=O)[O-])cc2c(=O)n1Cc1ccc([N+](=O)[O-])cc1`, with -76.5%.
With `COc1ccc(NC(=O)NCCCCc2ccccc2)cc1` the figure was 6.14%; with `CCN(C(=O)C1CC1)C1CCS(=O)(=O)C1` (stereo not drawn), 9.67%; with `Cc1cccc(NC(=O)Nc2c(C)n(C)n(-c3ccccc3)c2=O)c1`, 9.37%.
Turning to `O=C(O)c1ccc(CSc2nnnn2-c2ccc(F)cc2)cc1`, the “hERG current change (%, negative = inhibition) at 1uM” value is given as 6.99%.
With `CC(/C=N/NC(=O)c1ccncc1)=C\c1ccco1` the figure was 14.7%.
With `COc1ccc(-c2n[nH]c(C)c2-c2ccc(Cl)cc2)c(O)c1` the figure was 10.2%; with `O=C(CCCN1C(=O)c2ccccc2C1=O)Nc1nncs1`, 14.9%.
Then `CCCCCCCCCCOC(=O)Cn1c(COc2ccccc2OC)[n+](C)c2ccccc21.[Cl-]`, with -33.2%; and `CCOC(=O)C1CCN(C(=O)Cn2cc(C(=O)C3CC3)c3ccccc32)CC1`, with 13.4%.
Consider `COc1nc(-c2ccccc2)ccc1-c1noc(-c2cccs2)n1`, for which the “hERG current change (%, negative = inhibition) at 1uM” value was 0.091%.
Then `COc1ccccc1C(=O)Nc1ccnn1C1CCN(C(=O)C2CCOC2)CC1` (stereo not drawn), with 4.19%; and `CCN(C(=O)c1ccc2c(OC)n(CC)nc2c1)c1ccc(OC)cc1`, with 0.888%; and `CCOC(=O)C1(CCCc2ccccc2)CCN(C(=O)C2CCCO2)CC1` (stereo not drawn), with 5.58%.
Then `COc1ccc(OC)c(-c2cc(C(=O)NCc3ccc(Cl)cc3)no2)c1`, with 12.1%; and `CN(CCNC(=O)C1CCC(=O)N(Cc2cccc(F)c2)C1)CCc1ccccc1` (stereo not drawn), with -14.8%.
As for `CCN(CC(=O)Nc1ccc(NC(C)=O)cc1)C(=O)COc1ccc(C(=O)c2ccccc2)cc1`, the “hERG current change (%, negative = inhibition) at 1uM” value stood at 10.3%.
With `O=Cc1cn(Cc2ccc(F)cc2)c2ccccc12` the figure was 14.4%; with `N=c1c(C(=O)NCc2ccco2)cc2c(=O)n3ccccc3nc2n1C1CCCC1`, -82.2%; with `COc1ccc(OC)c(CN2CCN(CC(=O)Nc3ccccc3C(=O)NC3CC3)CC2)c1`, -87.6%.
Consider `CC1(C)C(=O)OC(c2c3ccccc3cc3ccccc23)C(C)(C)C1=O` (stereo not drawn), for which the “hERG current change (%, negative = inhibition) at 1uM” value is given as 0.485%.
With `Cc1ccc2c(c1)N(C(=O)CCC(=O)NCCCN1CCOCC1)CCO2` the figure was 13.9%.
`O=C(OCC(=O)C12CC3CC(CC(C3)C1)C2)c1cnccn1`: the “hERG current change (%, negative = inhibition) at 1uM” value was found to be 8.15%.
Then `c1ccc(-c2nnc3sc(-c4cc5ccccc5o4)nn23)cc1`, with 14.4%; and `O=C(/C=C/c1ccccc1Cl)c1cccnc1`, with 6.53%.
With `O=C(c1ccc2c(c1)OCO2)C1CCCN(Cc2cc(F)ccc2-n2cccn2)C1` (stereo not drawn) the figure was -78.2%.
Turning to `N=c1c(C(=O)NC2CCCC2)cc2c(=O)n3ccccc3nc2n1CC1CCCO1` (stereo not drawn), the “hERG current change (%, negative = inhibition) at 1uM” value was -94.4%.
With `Cc1ccc(-c2cc3ccccc3nc2N2CCOCC2)cc1` the figure was 9.78%; with `Cc1cc(CNC(=O)CC2C(=O)NCCN2CC(C)(C)C)nn1C` (stereo not drawn), 10.4%; with `CC(=O)c1ccc(NC(=O)C(C)N(C)CC(=O)Nc2ccccc2Cl)cc1` (stereo not drawn), 14.4%.
`CCCNc1c(NS(=O)(=O)c2ccc(C)c(C)c2)c(=O)oc2ccccc12`: the “hERG current change (%, negative = inhibition) at 1uM” value is on record as -6.38%.
With `CCCCCCCCCCOC(=O)Cn1c(COc2cccc(OC)c2)[n+](C)c2ccccc21.[Cl-]` the figure was -37.3%.
As for `Cc1ccc(C)c(N2CCN(C(=O)c3ccc(Cn4c(=O)[nH]c5ccccc5c4=O)cc3)CC2)c1`, the “hERG current change (%, negative = inhibition) at 1uM” value was found to be 11.6%.
With `O=C(CSc1nnc(-c2ccccc2Br)o1)Nc1nncs1`, the “hERG current change (%, negative = inhibition) at 1uM” value is recorded as -63.5%.
On to `Cl.O.O=c1c2ccccc2nc2n1CC/C2=C/N1CCN(c2cccc(C(F)(F)F)c2)CC1`, for which the “hERG current change (%, negative = inhibition) at 1uM” value is reported as 5.54%.
With `CC1CCc2c(sc3c2C2=NS(=O)(=O)CCN2C=N3)C1` (stereo not drawn) the figure was 15%; with `O=C(Cc1ccc(Br)cc1)Nc1cccc(-c2cn3c(n2)SCC3)c1`, 12.2%.
Then `CCCCCCCOC(=O)c1nc(Cl)c(Cl)c(N)c1Cl`, with 0.504%.
